The results in this text go back to PubChem BioAssay.

Test [1] in a line: resazurin metabolic signal in HepG2 cells – cell-based, resazurin fluorescence, 24 h, PK04 Diversity Set, profiling panel (AID 1172). Note: test concentration not given here. The following applies: HepG2 viability, higher = more signal.
Test [2] can be described thus: budding yeast growth changes without added modifier – OD600, strain BY4716, 24 h, basal condition, primary screen (AID 1173). The following applies: S. cerevisiae BY4716 growth, OD600, 24 h; higher = more signal, called active from +8 up or from −8 down.
A short description of test [3]: viability profiling in MM1S myeloma cells – cell-based, resazurin fluorescence, basal, 24 h, PK04 Diversity Set, profiling panel (AID 1174).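 Note: MM1S multiple myeloma cell line; test concentration not given here.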 The following applies: higher = more signal, called active from +8 up or from −8 down. A general note: The colour change of resazurin is a common sign of viable cells or microbes.
Test [4] concerns the target Dihydroorotate dehydrogenase (quinone), mitochondrial (Plasmodium falciparum (isolate 3D7)) (UniProt Q08210). Put plainly: inhibition of P. falciparum DHODH – biochemical, C-terminal His tag, absorbance 600 nm, primary screen (AID 1175).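 Note: recombinant parasite enzyme with a five histidine tag at its C terminus; test concentration not given here.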 The following applies: PfDHODH enzyme, DCIP absorbance 600 nm; higher = more signal, called active from +8 up or from −8 down.
Test [5] can be described thus: inhibition of PAO1 biofilm formation – strain PAO1, LB-PBS medium, absorbance 600 nm, primary screen (AID 1176). Note: test concentration not given here. The note with it: P. aeruginosa PAO1 growth/biofilm, A600, 12 h; higher = more signal.
Test [6] can be described thus: growth modulation of vineyard yeast isolate – strain RM11-1a, OD600, basal, 24 h, primary screen (AID 1177).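 Note: cultures grown under basal conditions with no added stressor; test concentration not given here.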 The following applies: S. cerevisiae RM11-1a growth, OD600, 24 h; higher = more signal, called active from +8 up or from −8 down.
Test [7] can be described thus: growth of efflux-deficient E. coli DRC39 – strain DRC39, OD650, 24 h, E. coli filamentation inducers, primary screen (AID 1178).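 Note: growth measured as culture turbidity by optical density at 650 nm; test concentration not given here.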 The following applies: E. coli DRC39 acrAB, higher = more signal, called active from +8 up or from −8 down.
The nature of test [8]: growth of efflux-deficient E. coli DRC39 – strain DRC39, OD650, 48 h, E. coli filamentation inducers, primary screen (AID 1179).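 Note: screen aims at cell division blockers that make cells filament.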 The following applies: E. coli DRC39 delta-acrAB growth, higher = more signal, called active from +8 up or from −8 down.
The nature of test [9]: viability profiling in RPMI8226 myeloma cells – cell-based, resazurin fluorescence, basal, 24 h, PK04 Diversity Set, profiling panel (AID 1180).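 Note: RPMI8826 multiple myeloma cell line at 5000 cells per well; test concentration not given here.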 The note with it: higher = more signal.
Test [10] addresses E3 ubiquitin-protein ligase XIAP (Homo sapiens) (UniProt P98170). Put plainly: small molecules binding XIAP protein – biophysical, small-molecule microarray, fluorescence 635 nm, primary screen (AID 1181).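 Note: score merges 667 nm emission and signal to noise over triplicate slides.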 The note with it: higher = more signal.

The source made the active and inactive calls. Unless noted, the rule behind the calls is not given here.

E3 ubiquitin-protein ligase XIAP (Homo sapiens), sequence (P98170 whole entry, looked up): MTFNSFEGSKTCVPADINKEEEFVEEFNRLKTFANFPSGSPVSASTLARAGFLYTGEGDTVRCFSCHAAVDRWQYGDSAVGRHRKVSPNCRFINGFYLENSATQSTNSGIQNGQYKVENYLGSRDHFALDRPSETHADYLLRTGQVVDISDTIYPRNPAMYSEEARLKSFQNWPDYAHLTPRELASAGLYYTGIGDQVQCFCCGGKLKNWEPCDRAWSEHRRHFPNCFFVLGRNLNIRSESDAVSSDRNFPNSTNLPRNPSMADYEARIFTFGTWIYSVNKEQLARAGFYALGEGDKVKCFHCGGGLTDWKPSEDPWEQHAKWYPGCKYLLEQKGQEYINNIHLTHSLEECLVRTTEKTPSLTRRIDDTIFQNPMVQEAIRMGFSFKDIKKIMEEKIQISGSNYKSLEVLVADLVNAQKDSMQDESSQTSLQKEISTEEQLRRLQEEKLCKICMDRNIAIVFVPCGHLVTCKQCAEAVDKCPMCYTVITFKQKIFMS
Dihydroorotate dehydrogenase (quinone), mitochondrial (Plasmodium falciparum (isolate 3D7)), sequence (Q08210 whole entry, looked up): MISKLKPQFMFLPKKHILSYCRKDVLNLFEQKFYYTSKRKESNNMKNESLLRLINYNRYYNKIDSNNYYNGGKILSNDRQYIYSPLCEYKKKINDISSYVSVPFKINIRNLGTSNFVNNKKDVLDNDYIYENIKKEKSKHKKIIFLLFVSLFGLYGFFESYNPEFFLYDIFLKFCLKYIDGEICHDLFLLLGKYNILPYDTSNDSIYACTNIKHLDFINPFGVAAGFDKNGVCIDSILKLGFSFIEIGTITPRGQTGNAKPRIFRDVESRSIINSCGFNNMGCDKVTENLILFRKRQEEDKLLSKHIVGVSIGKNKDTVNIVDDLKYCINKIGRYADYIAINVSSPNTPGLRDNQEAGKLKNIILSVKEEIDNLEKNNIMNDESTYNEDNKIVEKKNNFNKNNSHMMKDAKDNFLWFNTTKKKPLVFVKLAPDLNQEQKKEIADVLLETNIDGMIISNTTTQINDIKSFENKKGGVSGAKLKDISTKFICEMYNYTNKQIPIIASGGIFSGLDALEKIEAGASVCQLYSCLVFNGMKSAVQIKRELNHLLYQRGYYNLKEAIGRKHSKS

Take `O=C(C=Cc1ccc2c(c1)OCO2)c1ccc(F)cc1`: the z-score in [1] is -0.214; in [2], -10.1 (active); in test [3], -0.194 (inactive); in test [5] it was -0.245 (inactive); in [6] it was -0.31 (inactive); in test [7] it was 0.264 (inactive). Further, the results for the z-score in test [8] and in test [9] were -0.423 (inactive) and -0.538, respectively. Also, the values for the composite z-score in test [4] and in test [10] were 0.184 (inactive) and -0.176, respectively.
Turning to `CO[C@H]1COC(=O)[C@@H]2CCCN2C(=O)CC=C[C@@H](C)[C@H](OC)COC(=O)[C@@H](OCc2ccccc2)C=C[C@@H]1C`, the z-score in test [1] is -0.416; in test [2], -1.72 (inactive); in test [3], 1.58 (inactive); in test [5], -1.01 (inactive); in test [6] it was -0.965 (inactive); in test [7], 0.421 (inactive). The figures for the z-score in [8] and in [9] were 0.29 (inactive) and 0.552, respectively. Also, the composite z-score in [4] was -2.88 (inactive); in test [10], -0.284.
As for `CO[C@@H]1COC(=O)[C@H](CCSC)NC(=O)CC=C[C@@H](C)COC(=O)CCC[C@H]1C`, the z-score is 1.09 in test [1]; -0.509 (inactive) in test [2]; -0.11 (inactive) in test [3]; -0.892 (inactive) in [5]; 0.0665 (inactive) in [6]; 0.104 (inactive) in test [7]. Also, the z-score in [8] is 0.156 (inactive); in test [9], 0.53. Moreover, the composite z-score in test [4] is -0.555 (inactive); in test [10], 0.871.
On to `Cc1cc2c(c(=O)o1)[C@@H](O)[C@H]1O[C@H]1C2=O`, for which the z-score in test [1] is -0.721; in [2] it was -0.582 (inactive); in test [3], 0.166 (inactive); in [5], -0.67 (inactive); in [6], 0.322 (inactive); in [7], -0.729 (inactive). Besides, the figures for the z-score in test [8] and in test [9] were -1.26 (inactive) and -0.535, respectively. For the same compound, the values for the composite z-score in [4] and in test [10] were 0.664 (inactive) and 0.13, respectively.
Consider `COC(=O)CC=C[C@@H](C)[C@@H](C=NO[C@@H](C)c1cc(-c2c(C)cc(C)cc2C)no1)NS(=O)(=O)c1ccc(C)cc1`, for which the z-score is 0.245 in test [1]; -0.358 (inactive) in test [2]; -0.019 (inactive) in test [3]; -0.998 (inactive) in [5]; -0.2 (inactive) in test [6]; -1.1 (inactive) in [7]. Also, the z-score in test [8] was -1.55 (inactive); in test [9], -0.33. For the same compound, the figures for the composite z-score in test [4] and in test [10] were -2.27 (inactive) and -0.169, respectively.
With `CC(C)CON=C1C[C@@H](O)[C@@H](O)[C@@H]2[C@@H]3C(=O)N(C4CCCCC4)C(=O)[C@@H]3CC[C@H]12`, the z-score in [1] is -0.451; in test [2], -0.197 (inactive); in test [3], -0.143 (inactive); in test [5] it was -0.118 (inactive); in [6], -0.207 (inactive); in test [7], -0.651 (inactive). For the same compound, the z-score in test [8] is 0.272 (inactive); in [9], -0.365. The results for the composite z-score in [4] and in test [10] were 0.603 (inactive) and 0.224, respectively.
`O=C1[C@H]2[C@H]3[C@H](O)[C@H](O)CC(=NOC[C@@H](O)COCc4ccco4)[C@@H]3CC[C@H]2C(=O)N1C[C@@H]1CCCO1`: the z-score in test [1] is 0.188; in test [2], 0.408 (inactive); in test [3], 0.59 (inactive); in [5], -0.662 (inactive); in test [6], 1.1 (inactive); in [7], 0.93 (inactive). Further, the z-score in [8] was 1.14 (inactive); in test [9] it was -0.256. For the same compound, the composite z-score was 0.121 (inactive) in [4] and 0.137 in test [10].
Turning to `Cc1ccc(S(=O)(=O)N[C@H]2COC(=O)CC=C[C@H](C)[C@@H](NS(=O)(=O)c3ccc(C)cc3)COC(=O)CC=C[C@@H]2C)cc1`, the z-score in [1] was -0.0933; in [2], 1.32 (inactive); in [3], 0.418 (inactive); in test [5], -0.585 (inactive); in test [6], 1.34 (inactive); in test [7], 0.455 (inactive). The z-score in test [8] is 0.614 (inactive); in test [9], 0.0846. The composite z-score in test [4] is -0.069 (inactive); in test [10], -0.146.
On to `CCN1C(=O)[C@H]2[C@H]3[C@H](O)[C@H](O)CC(=NOCC(C)C)[C@@H]3CC[C@H]2C1=O`, for which the z-score in test [1] is 0.424; in [2], -0.18 (inactive); in test [3] it was -0.243 (inactive); in test [5], 0.99 (inactive); in test [6] it was -0.589 (inactive); in [7], -0.556 (inactive). Further, the results for the z-score in test [8] and in [9] were -1.86 (inactive) and 0.279, respectively. For the same compound, the composite z-score in test [4] is -0.423 (inactive); in test [10], -0.0696.
In the case of `CO[C@@H]1COC(=O)[C@@H]2CCCN2C(=O)[C@@H](C)COC(=O)CC=C[C@H]1C`, the z-score in [1] was 1.09; in test [2], 0.755 (inactive); in [3], 0.468 (inactive); in test [5], -0.749 (inactive); in test [6], 0.0994 (inactive); in test [7] it was 0.207 (inactive). The z-score was -0.179 (inactive) in test [8] and 0.189 in test [9]. The composite z-score is -0.385 (inactive) in test [4] and -0.273 in test [10].
Consider `O=C1CCCC=C1C(O)CCCCBr` (stereo not given), for which the z-score in [1] was -1.4; in test [2], -17.6 (active); in [3] it was -8.08 (active); in [5], 1.43 (inactive); in [6], -2.66 (inactive); in test [7], 0.48 (inactive). Further, the z-score in [8] was 0.557 (inactive); in test [9], -4.3. Also, the composite z-score in test [4] is -1.39 (inactive); in [10], -0.193.
`COC(=O)[C@@H]1CC[C@@H](C)[C@H](c2ccc(Br)cc2)N1`: the z-score in test [1] was 0.0869; in [2], -0.176 (inactive); in [3] it was -0.0484 (inactive); in test [5] it was 0.766 (inactive); in test [6] it was -0.0446 (inactive); in test [7], -0.234 (inactive). The z-score in [8] is -0.0612 (inactive); in test [9], 0.429. For the same compound, the values for the composite z-score in test [4] and in [10] were -0.275 (inactive) and 0.0548, respectively.
Consider `COc1cccc([C@H]2Oc3ccc(OC)cc3C(=NOC(C)CN3CCCCc4nc(C)c(C)cc43)[C@@H]2O)c1` (stereo not given in full), for which the z-score is -0.621 in [1]; -0.951 (inactive) in test [2]; -1.16 (inactive) in test [3]; 0.253 (inactive) in test [5]; -0.0905 (inactive) in test [6]; 0.597 (inactive) in test [7]. The z-score in test [8] was 0.748 (inactive); in test [9], -1.16. Also, the composite z-score in [4] was -0.695 (inactive); in test [10], -0.0525.
For `C=COC[C@@H]1CN2[C@@H](CC[C@@H](C)[C@@H]2c2ccc(Br)cc2)C(=O)O1`, the z-score in [1] was -0.32; in [2], -4.37 (inactive); in test [3] it was -0.345 (inactive); in [5], -1.01 (inactive); in test [6], -0.889 (inactive); in test [7] it was -1.03 (inactive). Moreover, the z-score in test [8] is -1.65 (inactive); in [9] it was 0.169. Also, the composite z-score in test [4] was -3.12 (inactive); in test [10], -0.0669.
Regarding `CC(C)(C)N1C(=O)[C@H]2[C@H]3[C@H](O)[C@H](O)CC(=NOCc4ccccc4)[C@H]3CC[C@H]2C1=O`, the z-score was -0.211 in test [1]; -0.565 (inactive) in test [2]; 0.0488 (inactive) in [3]; -0.237 (inactive) in test [5]; -0.786 (inactive) in test [6]; 0.184 (inactive) in [7]. Further, the z-score was 0.332 (inactive) in test [8] and 0.237 in test [9]. Moreover, the composite z-score in test [4] was -0.192 (inactive); in test [10] it was -0.102.
Take `C#CCCCON=C1C[C@@H](O)[C@@H](O)[C@@H]2[C@@H]3C(=O)N(C(C)(C)C)C(=O)[C@@H]3CC[C@@H]12`: the z-score in [1] is -0.202; in test [2], 0.595 (inactive); in test [3] it was -1.24 (inactive); in test [5] it was 0.0001 (inactive); in test [6], 0.438 (inactive); in test [7], -0.35 (inactive). The results for the z-score in test [8] and in test [9] were -0.278 (inactive) and 0.0444, respectively. The composite z-score was 0.289 (inactive) in test [4] and -0.0939 in test [10].
Consider `CCOC(=O)C1=NO[C@]2(C=C(Br)C3(OCCCO3)[C@H]3O[C@H]32)C1`, for which the z-score in [1] is -0.706; in test [2], -0.175 (inactive); in test [3], -0.734 (inactive); in test [5] it was -0.646 (inactive); in test [6], -0.847 (inactive); in [7], 0.336 (inactive). Moreover, the z-score in [8] is 0.645 (inactive); in test [9] it was -0.549. Besides, the values for the composite z-score in [4] and in test [10] were -0.671 (inactive) and 0.201, respectively.
